Test results: PubChem BioAssay AID2391 (Southern Research Specialized Biocontainment Screening …, 2010)
Where “and” joins values, the source holds several entries; their conditions need not be identical. Equal entries are not always repeated. In all, about 310,000 compounds went through this assay and about 410 (0.13%) were called active. Not shown: some 2% with an inconclusive outcome. The rule behind the calls is not given here. These entries were drawn from the full list. Measured potencies and affinities stand elsewhere.

Assay: inhibition of RSV-induced cytopathic effect – HEp-2 cells, primary 10 µM value included (AID 2391)
Conditions: at 10 µM, hits give high values

CPE inhibition, inactive:
NNC(=O)c1csc(-c2cccc(C(F)(F)F)c2)n1 9.01%
O=C(c1cc(Br)ccc1OC(F)F)N1CCN2CCCC2C1 (stereo not given) 0.87%
CCn1ncc(/C=C/C(=O)Nc2c(C)nn(Cc3ccc(Cl)cc3Cl)c2C)c1C 0.17%
O=C(/C=C/c1ccc(O)c(O)c1)O[C@@H]1C[C@](O)(C(=O)O)C[C@@H](O)[C@H]1O 39.5% and 4.56%
O=C(O)/C=C/c1ccc(O)c(O)c1 0.47%
COc1cc(OC)cc(C(=O)NC(=S)N2CCCCC2c2cccnc2)c1 (stereo not given) -0.07%
CCN1CCN(c2ccc(S(=O)(=O)N3CCCCC3)cc2NC(=O)CC(C)c2ccccc2)CC1 (stereo not given) -2.47%
Cc1ccsc1C(=O)OCC(=O)NC1CCCCC1C (stereo not given) 1.57%
CC1CN(C(C)C)C(C)CC1OC(=O)c1ccccc1 (stereo not given) -0.34%
COC(=O)c1ccc(COn2c(=O)c(C)[n+]([O-])c3ccccc32)cc1 2.27%
O=c1[nH]c(COc2ccc(Cl)cc2Cl)nc2ccccc12 20.4%
O=C(COc1ccc(Br)cc1Cl)NNC(=O)c1ccccc1 -0.21%
Cc1nc2c(C)cccn2c(=O)c1NC(=O)c1ccc2c(c1)OCO2 -0.9%
COc1cccc(CN(C(=O)c2ccccc2)C2CCS(=O)(=O)C2)c1 (stereo not given) 1.28%
N#CC(c1ccccc1)c1cccc(Cl)n1 (stereo not given) -0.33%
COc1ccc(C(=O)N2CC(c3ccccc3)CC2=O)cc1 (stereo not given) 1.75%
O=C1CC(c2ccccc2)CN1C(=O)c1ccccc1 (stereo not given) 0.02%
Cc1c(C(=O)N2CCC(C)CC2)sc2ncn(CC(=O)N3CCC(C)CC3)c(=O)c12 3.53%
Cc1ccc(-c2nnn(CC(=O)N(CC(=O)NC3CCCC3)c3ccc(F)cc3)n2)o1 2.25%
CC1Cc2ccccc2N1S(=O)(=O)c1cccc(C(=O)NCCCO)c1 (stereo not given) -0.32%
Cc1cc(C[n+]2cc(Br)ccc2N)c2ncccc2c1 81%
Nc1ccc(Cl)c[n+]1Cc1cccc2cccnc12 50.2%
Nc1scn[n+]1Cc1cccc2cccnc12 19.5%
Cc1cc(C[n+]2ncsc2N)c2ncccc2c1 18.8%
CCCC(=O)OC1CC(C)N(C(=O)c2ccccc2)c2ccc(C)cc21 (stereo not given) 7.5%
COc1ccc(CCNC(=O)COc2cc(C)cc3oc(=O)cc(C)c23)cc1 2.6%
Cc1c(-c2ccccc2)nc2ccccc2c1C(=O)O 0.81%
Cc1c(-c2ccccc2Cl)nc2ccccc2c1C(=O)O 1.54%
NC(=O)CC(NC(=O)Cc1ccc(Br)cc1)c1ccc(NCCN2CCCC2)c([N+](=O)[O-])c1 (stereo not given) 0.07%
CC(Oc1ccc(Cl)cc1Cl)C(=O)NNC(=O)C(=O)N1CCCC1 (stereo not given) 7.07%
COC(=O)NNC(=O)C(C)Oc1ccc(Cl)cc1Cl (stereo not given) 0.74%
COc1ccc(CCn2c(C)cc(C(=O)COC(=O)c3ccc(NC(=O)CC#N)cc3)c2C)cc1 4.94%
COc1ccc(C(=O)OCCc2ccc(O)cc2)cc1 1.11%
Cc1cc(-c2cc(C(=O)NCc3ccccc3)on2)nc(S(C)(=O)=O)n1 2.46%
Cc1ccccc1N(C(=O)CNC(=O)c1ccco1)C(C(=O)NC1CCCCC1)c1ccncc1 (stereo not given) 0.97%
CC(=O)NCCNC(=O)c1ccc(Cn2c(=O)[nH]c3ccsc3c2=O)cc1 0.58%
Cc1ccc([N+](=O)[O-])cc1S(=O)(=O)Nc1cccc(-c2ccc(N3CCOCC3)nn2)c1 30.8%
O=[N+]([O-])c1ccc(Cl)c(S(=O)(=O)Nc2cccc(-c3ccc(N4CCCC4)nn3)c2)c1 55%
O=S(=O)(Nc1ccc(-c2ccc(N3CCOCC3)nn2)cc1)c1cc(Cl)ccc1Cl 1.29%
O=[N+]([O-])c1ccc(Cl)c(S(=O)(=O)Nc2ccc(-c3ccc(N4CCOCC4)nn3)cc2)c1 0.86%
COc1ccccc1OCCn1ccnc1 0.82%
O=C(CC1C(=O)NCCN1Cc1cccc(Oc2ccccc2)c1)NCCn1cccn1 (stereo not given) 1.61%
CCn1ncc(CNC(=O)C2(C)CC2(Cl)Cl)c1C (stereo not given) 2.51%
O=C(O)/C=C/C(=O)NCCC(c1ccccc1)c1ccccc1 -0.16%
O=C(Nc1ccccc1)Nc1ccc(NC(=O)c2ccccc2O)cc1 1.31%
O=C(Nc1cccnc1)c1ccc(Cl)c(S(=O)(=O)N2CCCCC2)c1 10.1%
COc1cc(/C=C/c2cc(C(=O)O)c3ccccc3n2)cc(OC)c1O -0.63%
CCOc1cc(/C=C/c2cc(C(=O)O)c3ccccc3n2)ccc1OC 4.82%
COc1ccc(C2NC(=O)NC(C)=C2C(C)=O)cc1 (stereo not given) 2.63%
Cc1cc(Nc2ccc(Cl)cc2)nc(-c2ccccc2O)n1 14.1%
Cc1cc(Nc2ccccc2)nc(-c2ccccc2O)n1 21.2%
C[C@H]1CCC(=O)N(CCSc2ccc(Br)cc2)CC1 0.08%
CC(C)(C)c1n[nH]c2c1CCCC2 3.59%
COc1ccc2c(c1)Cc1sc(NC(=O)c3cccs3)nc1-2 7.1%
COc1ccc2c(c1)-c1nc(NC(=O)c3ccco3)sc1CC2 45.2%
Cc1nnc(SCC(=O)N2CCc3ccccc3C2)n1-c1ccccc1 2.35%
COc1ccc(CNC(=O)C(C)Sc2nc3ccccc3c(=O)n2CCCN2CCOCC2)cc1 (stereo not given) -1.12%
Cc1cc(C)c(NC(=O)CSc2nc3ccccc3c(=O)n2CCCN2CCOCC2)c(C)c1 -0.42%
C/C(N)=C(/C#N)C(=O)COC(=O)C(NS(=O)(=O)c1ccc(Cl)cc1)C(C)O (stereo not given) 0.82%
Cc1cc(C(=O)N2CCCC(N3CCN(c4cccc(Cl)c4)CC3)C2)nn1C (stereo not given) -0.33%
